Screens deposited in PubChem by National Center for Advancing Translational Sciences (NCATS).
This is a sample that favours compounds with a hit; in the whole collection about 0.87% have one here.
EPAC1 agonist: EPAC1 (human) agonism. actives 0.073% (n = 360,000). Potency, µM (doses to about 154 µM), hits mostly activators. O95398. EPAC1 agonist qHTS, biochemical assay; response scale: 100% = response to 6.5 mM cAMP; also: nearly all actives have a fitted effect of over 60% in size
Target sequence (O95398 whole entry, looked up): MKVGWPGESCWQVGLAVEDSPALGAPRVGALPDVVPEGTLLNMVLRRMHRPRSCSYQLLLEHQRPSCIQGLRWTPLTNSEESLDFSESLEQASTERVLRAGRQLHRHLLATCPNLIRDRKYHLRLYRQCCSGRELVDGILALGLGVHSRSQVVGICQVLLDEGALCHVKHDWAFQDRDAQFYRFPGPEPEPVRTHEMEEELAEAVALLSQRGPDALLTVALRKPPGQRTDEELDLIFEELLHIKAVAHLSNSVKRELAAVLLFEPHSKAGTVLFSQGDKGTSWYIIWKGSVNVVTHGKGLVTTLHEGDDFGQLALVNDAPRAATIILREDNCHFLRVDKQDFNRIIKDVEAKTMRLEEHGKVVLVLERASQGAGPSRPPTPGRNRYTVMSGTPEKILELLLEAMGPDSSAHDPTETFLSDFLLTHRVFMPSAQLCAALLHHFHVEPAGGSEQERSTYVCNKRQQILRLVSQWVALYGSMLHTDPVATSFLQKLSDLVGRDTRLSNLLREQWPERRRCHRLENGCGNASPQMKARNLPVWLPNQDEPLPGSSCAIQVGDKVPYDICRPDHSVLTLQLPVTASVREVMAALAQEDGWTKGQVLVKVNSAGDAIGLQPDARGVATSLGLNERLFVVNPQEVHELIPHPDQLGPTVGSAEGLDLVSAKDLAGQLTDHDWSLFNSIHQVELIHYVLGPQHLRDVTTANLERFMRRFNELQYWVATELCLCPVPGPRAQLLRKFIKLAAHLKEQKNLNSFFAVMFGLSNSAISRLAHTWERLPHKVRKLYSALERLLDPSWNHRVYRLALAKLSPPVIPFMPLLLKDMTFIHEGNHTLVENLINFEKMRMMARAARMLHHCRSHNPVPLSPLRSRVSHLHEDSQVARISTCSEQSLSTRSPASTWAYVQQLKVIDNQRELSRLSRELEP
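Normalized to 6.5 mM cAMP, activity reflects EPAC1-catalysed release of BODIPY-GDP from Rap1B, followed kinetically over 30 min at 480 nm excitation, 540 nm emission. Reaction contained 100 nM EPAC1, 250 nM Rap1B-BODIPY-GDP, 50 uM GDP.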
EPAC2 ag: agonists of human EPAC2 (RAPGEF4) | Potency, µM (titrated, usually from 154 µM), actives largely listed as activators | Q8WZA2 | actives 0.079% (n = 360,000) | EPAC2 activation, biochemical qHTS; response scale: 100% = 6.5 mM cAMP response; also: nearly all actives have a fitted effect of over 50% in size
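EPAC2 (100 nM) mixed with Rap1B loaded with BODIPY-GDP (250 nM) plus 50 uM unlabeled GDP; compounds pinned in, 5 min RT, then read every 5 min for 30 min (ex 480, em 540 nm). Normalized to cAMP control.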
EPAC1 antagonist: EPAC1 (human) antagonism | Potency, µM (highest dose often 115 µM), actives largely listed as inhibitors | O95398 | actives 0.14% (n = 360,000) | EPAC1 GEF assay, Rap1b-BODIPY-GDP exchange fluorescence; also: nearly all actives have a fitted effect of over 50% in size
EPAC2 antag: antagonists of human EPAC2 | Potency, µM (top dose mostly 114 µM), actives largely listed as inhibitors | Q8WZA2 | AID 720708 | actives 0.18% (n = 360,000) | EPAC2 GEF exchange of Rap1B-BODIPY-GDP, fluorescence; also: nearly all actives have a fitted effect of over 45% in size
USP1 inh: blocks the human USP1/UAF1 deubiquitinase complex | AID 743255 | actives 0.23% (n = 390,000) | recombinant USP1/UAF1, Ub-Rhodamine cleavage fluorescence | Potency, µM (doses to about 57.1 µM), actives largely listed as inhibitors; also: nearly all actives have a fitted effect of over 60% in size
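High-throughput fluorogenic screen: 1nM USP1/UAF1 complex, Ub-Rho substrate 150nM final, 50mM HEPES pH 7.8 with 0.5mM EDTA, 0.1 mg/ml BSA, 1mM TCEP and 0.01% Tween-20.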
Coupling enz: inhibits coupling enzyme system, counter-screen for aldolase hits; activity change, negative = inhibition, % at 58.2 µM, hits read low; coupling enzyme system counterscreen, AmpLite Red fluorescence; AID 2472; actives 0.67% (n = 290,000); in the data active = activity change below about -30%
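Coupling enzymes only (glyceraldehyde-3-phosphate) + compound, at 57.5 uM final, 10 min RT; add substrate/coupling/AmpLite Red mix, 20 min RT; fluorescence ex 525/em 598 nm. Actives flag coupling-system interference.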
Numbers stand for hits; - = inactive; ? = inconclusive; . = not tested or not shown; [ ] = another dose, or the depositor's remark. Unless noted, calls follow the shape of the dose curve; as a rule, active = well fitted curve in the direction sought with a large enough effect; inconclusive = small, poorly fitted or top-dose-only effect, or another doubt; inactive = no such curve, though single readings can be large; an effect the other way counts as inactive or inconclusive.

SMILES	EPAC1 agonist	EPAC2 ag	EPAC1 antagonist	EPAC2 antag	USP1 inh	Coupling enz
Cc1ccc(-c2nc3ccccc3[nH]2)cc1NC(=O)c1sc2cc(Cl)ccc2c1Cl	-	-	-	-	-	-
CN(C(=S)Nc1ccc(SC(F)F)cc1)c1ccc(O)cc1	-	-	-	-	-	-33.6
CN(C)c1cccc2c1c(NC(=O)c1ccc(Cl)cc1)nn2C	-	-	-	-	?	-36.7
CCn1nc(C)c(CNC(=O)CCc2nnc(Cc3c[nH]c4ccccc34)o2)c1C	-	-	-	-	-	-
Cc1cc(C(=O)c2ccccc2)cc(C)c1O	-	-	-	-	-	.
Cc1ccc(NCc2ccccc2OCc2ccccc2F)cc1	-	-	-	-	-	-
O=C1C(NS(=O)(=O)c2cccs2)=C(N2CCN(c3ccccc3)CC2)C(=O)c2ccccc21	-	-[15.6 µM]	-	-	?	-32.9
Cc1ccsc1CN(Cc1ccco1)c1cnc(S(C)(=O)=O)nc1C(=O)Nc1ccc(Cl)cc1	.	.	.	.	-	.
COc1cc(NCc2ccc3nc(N)nc(N)c3c2C)cc(OC)c1OC	.	.	.	.	.	-46
O=C(Cc1ccccc1F)Nc1ccc2c(c1)CCC2	-	-	-	-	-	-
CN1/C(=C\C=C(C#N)C#N)C(C)(C)c2ccccc21	-	63µM	-	-	?	-
Nc1ccc(N)c(C(=O)O)c1	-	-	?	-	20µM	-34.1
C[C@](N)(Cc1ccc(O)cc1)C(=O)O	.	.	.	.	.	-
Cc1cc(NC2=CC(=O)C(=O)c3ccccc32)no1	-	-	?	?	2.5µM	.
Cc1csc(C(C)NC(=O)c2ccc(OC3CCN(CCc4ccccc4)CC3)cc2)n1 (stereo not given)	-	-	-	-	-	.
O=C1C=C(O)c2cccc(O)c2C1=O	-	-	-	-	31.6µM	-
CCCc1[nH]c2ccc(C(=O)OC)cc2c1CCC	-	-	-	28µM	-	-
O=C1NC[C@H](CCCCN2C[C@H](Cc3ccccc3)N(CCc3ccc(O)cc3)C(=O)C2=O)N(CCc2ccc(O)cc2)C1=O	-	-	-	-	.	.
O=C(CSc1nc2ccc(Cl)cc2[nH]1)c1ccc2c(c1)OCO2	-	-	-	-	-	-36
CCCN1C(=O)S/C(=C/c2ccc(N3CCOCC3)o2)C1=O	79µM	112µM	-	-	28µM	-48
COC(=O)C1=C(C)OC(N)=C(C#N)C1c1cc(OC)c(OCC(N)=O)cc1Cl (stereo not given)	-	-	-	-	-	-30
CC1CCCN(C2=C(NS(=O)(=O)c3ccc(Cl)cc3)C(=O)c3ccccc3C2=O)C1 (stereo not given)	-	-	-	?	?	-40
COc1cccc(OC)c1NC(=O)c1ccc(-c2cc(Cl)ccc2Cl)o1	-	-	-	?	.	.
O=C(CSc1nc2cc(Cl)c(Cl)cc2[nH]1)c1ccc2c(c1)OCO2	-	-	-	-	-	-
Cc1onc(-c2ccccc2)c1C(=O)N1CCN(c2ncccn2)CC1	-	-	-	-	-	-
SMILES	EPAC1 agonist	EPAC2 ag	EPAC1 antagonist	EPAC2 antag	USP1 inh	Coupling enz
C=CCNC(=S)Nc1ccc(N2CCOCC2)c(S(=O)(=O)Nc2ccccc2Cl)c1	-	-	-	-	-	-
Cc1ccc2c(c1)c1c(c(=O)n(Cc3ccccc3)c(=O)n1CC(=O)Nc1ccccc1C)n2C	.	.	.	.	-	.
CCOC(=O)c1c(C)oc2c1c1c(c3ccccc32)OCN(Cc2ccccn2)C1	-	-	-	-	-	-37.3
Cc1[nH][nH]c(=O)c1C(c1ccc(-c2cccc(C(=O)O)c2)o1)c1c(C)[nH][nH]c1=O	-	-	-	-	?	-31
Cc1ccc(-n2c3nc(=O)[nH]c(=O)c-3cc3cc([N+](=O)[O-])ccc32)cc1	-	-	-	-	-	-34
COc1ccc(C=O)cc1CN1CCCN(Cc2ccc(Cl)cc2)S1(=O)=O	-	-	-	-	-	-
CN1CCN(c2ncc3nc(-c4cn(C)c5ccccc45)c(=O)n(-c4ccccc4)c3n2)CC1	.	.	.	.	.	-
